From PubChem BioAssay
An excerpt weighted towards active compounds, which were near 4.6% of everything screened.
Epigenetic reg = epigenetic control regulation, reporter derepression. 0.2% of 280,000 active. murine LDR cells, GFP reporter derepression, 30 h. AID 1865. Potency, µM (series often up to 53.9 µM), hits mostly activators; active = well fitted activation curve with a large enough effect; note: nearly all actives have a fitted effect of over 60% in size
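GFP-positive cell count by laser-scanning cytometry (objects 20–120 um) after 30 h, 37 C compound exposure of murine LDR cells; reporter is CMV-GFP integrated at a silenced locus, inducible by HDAC or DNMT inhibitors.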
D1 potentiator = potentiators of human D1 dopamine receptor; P21728; potentiation, % at 10 µM; 0.036% of 360,000 active; HEK293 TREx D1 cells, calcium flux, dopamine EC20 potentiation; in the data active = potentiation above about 30%
Target sequence (P21728 whole entry, looked up): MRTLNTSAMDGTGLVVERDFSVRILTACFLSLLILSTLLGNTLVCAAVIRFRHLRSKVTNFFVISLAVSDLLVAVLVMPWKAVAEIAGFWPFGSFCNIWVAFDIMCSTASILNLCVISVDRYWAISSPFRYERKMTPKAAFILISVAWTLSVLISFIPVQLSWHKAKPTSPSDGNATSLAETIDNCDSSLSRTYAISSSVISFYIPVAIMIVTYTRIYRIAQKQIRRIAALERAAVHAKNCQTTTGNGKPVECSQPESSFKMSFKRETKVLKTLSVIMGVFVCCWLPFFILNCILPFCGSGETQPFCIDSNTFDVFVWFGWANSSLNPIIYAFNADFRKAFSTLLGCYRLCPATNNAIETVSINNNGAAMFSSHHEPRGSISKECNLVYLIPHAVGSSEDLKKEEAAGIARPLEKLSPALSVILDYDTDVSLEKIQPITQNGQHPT
D1 agonist = human D1 receptor agonism | activation, % at 2 µM | 1% of 360,000 active | HEK293 T-REx D1 cells, calcium flux, agonist mode | P21728
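Inducible HEK293 T-REx D1 cells, force-coupled to calcium signalling, were plated at 4000 cells/well with tetracycline and held overnight at 30 C. After no-wash calcium dye loading, compound-evoked calcium rise over 180 s flagged agonists.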
D1 antagonist = blocks dopamine activation of the human D1 receptor; P21728; HEK293 TREx D1 cells, calcium flux, dopamine EC80; active compounds read low; activity change, negative = inhibition, % at 10 µM; 3.2% of 360,000 active; AID 504652; in the data active = activity change below about -30%
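Allosteric or orthosteric antagonism assessed as attenuation of the calcium response to EC80 dopamine, added 180 s after compound, in induced HEK293 Trex D1 cells loaded with no-wash calcium dye.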
TRHR agonist = activates the human TRH receptor; P34981; TRHR cells, calcium flux fluo-8, FDSS agonist mode; 0.18% of 360,000 active; activation, % at 2 µM; AID 493084
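Fluo-8-loaded TRHR cells; 10 s baseline, compound added, kinetic Ca2+ fluorescence read 1/s, agonist mode.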
TRHR enhancer = allosterically enhances the human TRH receptor; AID 493056; 0.66% of 360,000 active; enhancement, % at 2 µM; P34981; TRHR cells, fluo-8 calcium fluorescence, EC20 TRH enhancement; in the data active = enhancement above about 30%
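Enhancer read-out: after compound pinning and an initial kinetic agonist-mode read, an EC20 of TRH (10 nM final) was injected and fluo-8 calcium signal (Ex 480/Em 530) followed at 1 s/cycle for 100 cycles in TRHR-expressing cells.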
A number is an active result; . = inactive; ? = inconclusive; / = no result shown. Cut-off read from the data, not from the text of the source, unless noted: active = activation above about 30%; inactive = the rest.

SMILES	Epigenetic reg	D1 potentiator	D1 agonist	D1 antagonist	TRHR agonist	TRHR enhancer
COc1cc(OC)c(OC)cc1CCC(C)NCCC(c1ccccc1)c1ccccc1 (centres undefined)	/	.	78	.	.	.
COc1ccccc1N(CC(=O)NCCSCc1ccc(C)cc1)S(=O)(=O)c1ccccc1	/	.	.	-32.3	.	.
Cc1ccc(C)c(Nc2nn3c(=O)c4ccc(C(=O)N(C)Cc5ccccc5)cc4nc3s2)c1	.	.	.	.	.	.
COc1ccc(Cl)cc1NC(=O)CNc1ccccc1N1CCOCC1	.	.	.	-35	.	.
CCCCn1cc(S(=O)(=O)c2ccccc2)c(=O)c2cc(F)c(N3CCC(C)CC3)cc21	.	.	.	.	.	.
CC(C)(C)OC(=O)n1c2ccsc2c2cnn(Cc3ccccc3F)c(=O)c21	/	.	.	.	.	.
S=c1[nH]nc(-c2ccc3ccccc3n2)n1-c1cc(Cl)cc(Cl)c1	.	.	41	.	.	.
C=C1CCC[C@]2(C)C[C@H]3OC(=O)[C@H](CNCCc4ccccc4OC)C3CC12 (some centres undefined)	.	/	/	/	/	/
CC(C)c1ccc(C2N=C(N)Nc3nc4ccccc4n32)cc1 (centres undefined)	.	.	.	.	.	.
CCCCOC(=O)c1ccc(NC(=O)/C(C#N)=C/c2ccc(-c3ccccc3)o2)cc1	?	.	127.5	.	47.3	.
Cc1ccc(Cl)cc1N1CCN(S(=O)(=O)c2ccc3c(c2)CCCN3C(=O)C2CCC2)CC1	.	.	.	.	.	.
O=C(Nc1cccnc1)Nc1cc(Cl)cc(Cl)c1	.	.	.	-33.3	.	.
O=C(NCc1ccccc1)C1=C[C@H](c2ccc(Br)cc2)C[C@H](OCc2ccc(CO)cc2)O1	.	.	32	.	.	.
Cc1ccccc1OCC(O)Cn1nnc2ccccc21 (centres undefined)	.	.	.	-55	.	.
NC(=O)/C(N=Nc1ccccc1)=N/Nc1ccccc1	/	.	.	-55	.	.
CC(=O)Nc1ccc(S(=O)(=O)NC(C)C(=O)NCC(c2ccco2)N2CCCCC2)cc1 (centres undefined)	/	.	.	-46.4	.	.
Cc1ccc(NC(=O)COc2cccc(-n3cnnn3)c2)cc1[N+](=O)[O-]	/	.	.	-45.5	.	.
CCOC(=O)c1nn(-c2ccc(Cl)cc2Cl)c(=N)c(C#N)c1C	11µM	.	.	.	.	.
COc1cccc(CNC(=O)c2cccc(NC(=O)CC3SC(N4CCCCC4)=NC3=O)c2)c1 (centres undefined)	/	.	.	.	.	36
O=C(Nc1noc2ccccc12)c1cccc(F)c1	.	.	.	.	.	.
CCOc1ccc(NC(=O)CSc2oc(-c3cccs3)nc2S(=O)(=O)c2ccc(Cl)cc2)cc1	.	.	.	.	.	.
Nc1nc2ccc(N3CCOCC3)cc2s1	.	.	.	-34	.	.
CC(=O)ON(C(C)=O)S(=O)(=O)c1ccc(Cl)cc1	.	/	/	/	/	/
COc1ccc(NC(=O)CN(C)C(=O)c2ccccc2OCC(=O)Nc2cccc(C(F)(F)F)c2)cc1	/	.	.	-32.9	.	.
N/C(=N\N=C\c1ccc([N+](=O)[O-])cc1)c1nonc1N	.	.	.	-43.0	.	.
SMILES	Epigenetic reg	D1 potentiator	D1 agonist	D1 antagonist	TRHR agonist	TRHR enhancer
O=[N+]([O-])c1ccccc1S(=O)(=O)Nc1nc2ccccc2s1	/	.	.	.	.	.
COc1cccc(NC(=O)C2CCCN(S(=O)(=O)c3c(C)[nH]c(=O)[nH]c3=O)C2)c1 (centres undefined)	.	.	.	.	.	.
CC(O)CNCCOc1ccccc1OCc1ccccc1 (centres undefined)	.	.	.	.	.	.
O=C(Nc1ccccc1)Nc1cc(Cl)cc(Cl)c1	.	.	.	.	.	.
Cc1ccc(C)c(N2CCN(CCCNC(=O)CCC(=O)N3CCOc4ccc(Cl)cc43)CC2)c1	/	.	.	.	.	.
O=C(CSc1nnc(CNc2ccc(F)cc2)o1)N1CCN(C(=O)c2ccco2)CC1	.	.	.	.	.	.
COc1ccccc1NC(=O)NC1CCCc2ccccc21 (centres undefined)	/	.	.	.	.	.
Cc1ccc(OCC(=O)NNC(=S)NC(=O)C2CC2)c(C)c1	/	.	.	.	.	.
Cc1ccc(C(=O)CSC2=C(C#N)C(c3ccco3)CC(=O)N2)c(C)c1 (centres undefined)	.	.	63.2	-58.3	.	.
COc1ccc(C2SCCN2C(=S)Nc2ccc(F)cc2)cc1 (centres undefined)	.	.	.	.	.	.
Cc1ccc2c(CC(=O)Nc3ccc(S(=O)(=O)N4CCCCC4)cc3)coc2c1	.	.	.	-72.7	.	.
CN(C)S(=O)(=O)c1ccc(C(=O)NCc2nnc(SCC(=O)N3CCCCCC3)o2)cc1	/	.	.	.	.	.
CCC(CC)C(=O)NCCc1ccc(S(N)(=O)=O)cc1	.	.	.	-42	.	.
COc1ccc(OCCCC(=O)Nc2cccc(C(C)=O)c2)cc1	.	.	.	-46.7	.	.
CCc1ccc(CNc2ccc3c(c2)ncn3C)cc1	.	.	.	.	.	31
CCNC(=O)c1ccc2nc(Cc3ccccc3)oc2c1	.	.	.	.	.	.
COc1c(C)cccc1C(=O)Nc1cccc2ccc(C)nc12	.	.	.	.	.	.
O=C(OCCN=C1NS(=O)(=O)c2ccccc21)c1ccccc1	.	.	.	.	.	.
COc1ccc(C2C3C(=O)N(N(C)c4ncc(C(F)(F)F)cc4Cl)C(=O)C3ON2C)cc1 (centres undefined)	.	.	.	-30.8	.	.
COc1cc2ccccc2cc1C(=O)Nc1ccc(N2CCN(C)CC2)cc1	.	.	.	-61.2	.	.
COc1cc(OC)cc(C(=O)NC2CC3CCC(C2)N3Cc2ccco2)c1 (centres undefined)	.	.	.	-34.5	.	.
O=C(CN1C(=O)c2ccccc2C1=O)Nc1ccccc1	/	.	.	.	.	.
CCCSc1ncc(Cl)c(C(=O)Nc2sc(C(C)=O)c(C)c2C(=O)OCC)n1	.	.	.	.	.	.
CCN1CCN(CCNC(=O)c2ccc3nc(-c4cccc(C)c4)c(-c4cccc(C)c4)nc3c2)CC1	/	.	63	.	.	.
O=S1(=O)N=C(N=Nc2c(O)[nH]c3ccccc23)c2ccccc21	.	.	.	-33.8	.	.
O=C(COC(=O)c1ccco1)Nc1nc2ccc([N+](=O)[O-])cc2s1	.	.	.	-52	.	.
Cc1cc(OCC(=O)N2CCN(c3ccccc3)CC2)c2c(C)cc(=O)oc2c1	/	.	.	.	.	.
